# According to PubChem BioAssay (NCI):
# About 83,000 compounds went through this panel and 20% of them were active in at least one assay; those are over-represented in the sample as a whole.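 A percent growth of 40 corresponds to 60% growth inhibition; 0 means no net growth; -100 means all cells died. Active threshold: below 10.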 Active and inactive are the calls of the source.
# System: BT-549 breast
# Assay: NCI-60 one-dose screen, 48 h (100 = growth as untreated, 0 = no growth, -100 = all killed)
# Conditions: 10 µM unless noted
# Experimental: Growth inhibition of the BT-549 human tumor cell line is measured as a screen for anti-cancer activity. Cells are grown in 96 well plates and exposed to the test compound for 48 hours. Compounds are tested at a single concentration, which is 10^-5 M for most compounds. The reported endpoint is percent growth (GI% or GIPRCNT), where numbers from 0 - 100% represent growth inhibition, and numbers from -100% - 0 represent cell death. For example, a value of 40 represents 60% growth inhibition. A value of 0 means no net growth occurred over the course of the experiment. A value of -40 indicates 40% of cells at the beginning of the experiment died by the end of the experiment. A value of -100 means all cells are dead at the end of the experiment.
# NCI-60 Human Tumor Cell Lines Screen was performed using the standard one-dose NCI protocol, which is described in more detail at https://dtp.cancer.gov/discovery_development/nci-60/default.htm.
# Compounds with GIPRCNT values below 10 were considered active. Activity score was based on GIPRCNT using the following formula: […]
# Score is 0 for GIPRCNT values of 100 or above, 50 for GIPRCNT values of 0, and 100 for GIPRCNT values of -100.
row,Structure (SMILES),growth
1,Cc1cc(=O)[nH]c(/C(=N/Nc2ccccc2)C(=O)c2ccc(Cl)cc2)n1,97.4% (inactive)
2,CCc1ccc(-c2nc(SCC(=O)NC3CCCCC3)n[nH]2)cc1,84.6% (inactive)
3,CCCc1n(Cc2ccc3ccccc3c2)cc[n+]1Cc1ccc2ccccc2c1,-32.2% (active)
4,C[C@@H]1[C@H]2[C@H](C=C3[C@@H]4CC[C@H]5Cc6nc7c(nc6C[C@]5(C)[C@H]4C[C@@H](O)[C@@]32C)C[C@@H]2CC[C@H]3C4=C[C@@H]5O[C@@]6(CC[C@](C)(CO)O6)[C@@H](C)[C@@]5(O)[C@@]4(C)[C@H](O)C[C@@H]3[C@@]2(C)C7)O[C@]12CCC(C)(C)O2,3.41% (active)
5,c1ccc2nc(Cn3c[n+](Cc4ccc5ccccc5n4)c4ccccc43)ccc2c1,8.39% (active)
6,COc1cc(/C=C/C(=O)c2c(C)n([O-])c3ccc(Cl)cc3[n+]2=O)cc(OC)c1OC,53.8% (inactive)
7,CCSc1nc(-c2ccc(F)cc2)c(C#N)c(=O)[nH]1,105% (inactive)
8,COc1cnc2c(c1)C(=O)c1c-2n(CCCN2CCNCC2)c(=O)c2cc(F)ccc12,4.74% (active)
9,O=C(c1ccccc1)c1ccc(Oc2ccc([N+](=O)[O-])cc2[N+](=O)[O-])cc1,-1.35% (active)
10,c1ccc(-c2n(Cc3ccc4ccccc4c3)cc[n+]2Cc2ccc3ccccc3c2)cc1,-77.5% (active)
11,NC(=NCCCCCCN=C(N)/N=C(\N)Nc1ccc(Cl)cc1)/N=C(\N)Nc1ccc(Cl)cc1,10.6% (inactive)
12,Cc1cnc2nc(-c3ccc(N(C)C)cc3)cn2c1,112% (inactive)
13,Cn1cnc([N+](=O)[O-])c1Sc1nc(N)nc2nc[nH]c12,43.4% (inactive)
14,O=C(CNC(=O)c1cccc2ccccc12)Nc1ccccc1Cc1ccccc1,40.3% [5 µM] (inactive)
15,CCOc1cc(/C=C/C(=O)CC(=O)/C=C/c2ccc(OC(=O)CNc3nc4ccc(OC)cc4s3)c(OCC)c2)ccc1OC(=O)CNc1nc2ccc(OC)cc2s1,-1.58% (active)
16,COC(=O)C1=CCC(n2cnc3c(N)ncnc32)O1 (stereo not given),114% (inactive)
17,CC1CN(C2CCCCC2)C(=O)NC1=O (stereo not given),104% (inactive)
18,O=C(COc1cccc(/C=C2\Oc3ccc4ccccc4c3C2=O)c1)c1ccc(Cl)cc1,3.5% (active)
19,Nc1ccccc1C#Cc1ccccc1C#Cc1ccc(OCCCCCCOc2ccc(C#Cc3ccccc3C#Cc3ccccc3N)cc2)cc1,104% (inactive)
20,COC(=O)Nc1ccc2ccc3c(NC(=O)OC)ccc4ccc1c2c43 (tested in a mixture with another compound),63.2% (inactive)

row,Structure (SMILES),growth
1,O=[N+]([O-])c1ccc(NS(=O)(=O)c2ccc(Cl)c(Cl)c2)cc1,76.8% (inactive)
2,COc1ccc2[nH]c(=O)c(CNc3ccc(Nc4nccc(-c5ccc(Cl)cc5)n4)cc3)cc2c1,104% (inactive)
3,Cc1cccc2nnc(-c3ccccc3)n12,98.9% (inactive)
4,C(=C1c2ccccc2-c2ccccc21)c1ccncc1,38.6% (inactive)
5,N[C@H](CS)C(=O)O,98.3% (inactive)
6,COc1cnc2c(c1)C(=O)c1c-2n(CCCN2CCOCC2)c(=O)c2cc(F)ccc12,13.3% (inactive)
7,CN1CCN(CCCOc2ccc3ncnc(Nc4ccc(OCc5cccc(F)c5)c(Cl)c4)c3c2)CC1,72% (inactive)
8,C[C@H](C(=O)N[C@@H](Cc1ccc(-c2ccccc2)cc1)C(=O)NC1CC(C)(C)N(C)C(C)(C)C1)c1ccc(-c2ccccc2)c(F)c1,-82.5% (active)
9,CN(C)CCCNc1nn2c(=O)c3ccccc3nc2c2ccccc12,75.6% (inactive)
10,CN1C(=O)C(C2=NN(C=O)C(c3ccc(F)cc3)C2)C(=O)N(C)C1=O (stereo not given),102% (inactive)
11,COc1ccc2c(c1)CC[C@@H]1[C@@H]2CC[C@]2(C)[C@@H](O)C(=O)C[C@@H]12,103% (inactive)
12,Cc1cc(Br)c(C)cc1Br,99.9% (inactive)
13,COC(=O)[C@H](Cc1cn(C)cn1)NC(=O)[C@@H](NC(=O)Nc1cc(C(F)(F)F)cc(C(F)(F)F)c1)C(C)C,-98% [100 µM] (active)
14,COc1cc(C2CC(C3C(=O)N(C)C(=O)N(C)C3=O)=NN2C=O)cc(OC)c1OC (stereo not given),106% (inactive)
15,CSc1nc(-c2ccc(O)cc2O)c2c(=O)[nH]c(Nc3ccc(S(=O)(=O)Nc4nc(C)cc(C)n4)cc3)nc2n1,87.1% (inactive)
16,O=C(NC1CCCCC1)c1ccc(Nc2ncnc3c2cnn3-c2ccccc2)cc1,59.8% (inactive)
17,Cc1n(Cc2ccc3ccccc3c2)cc[n+]1Cc1ccc2ccccc2c1,-13.6% (active)
18,CC(NC(N)=S)c1ccccc1 (stereo not given),118% (inactive)
19,Cc1nn(-c2ccccc2)cc1/C=C1\SC(N2CCCCC2)=NC1=O,88.2% (inactive)
20,CCN(CC)c1ccc(N=C2C=CC(=O)C=C2NC(C)=O)cc1,109% (inactive)
